# Screens from PubChem BioAssay.
# TNF necrop inh: TNF-alpha cell death inhibition in Jurkat FADD-/- cells; Jurkat FADD-/- TNF necroptosis rescue, ATP luminescence, 24 h; 0 = TNF only, 100 = no-TNF cells; activation (protection from cell death), % at 10 µM; 220,000 tested, 0.068% active; AID 463075;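 active = activation, meaning protection from cell death, of at least 50% relative to plate controls; inactive = activation below 50%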;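 also: necroptosis triggered by 40 ng/mL TNF-alpha added together with compound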
# Hsp70 activator: transcriptional activators of Hsp70 | HeLa Hsp70 promoter luciferase reporter, luminescence; scaled: vehicle 0, proteasome-inhibitor control 100% | activation, % at 10 µM | 200,000 tested, 0.04% active;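 active = activation above the mean across all tested compounds plus 3 SD, cutoff set per campaign, cut at about 5.5% in these data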
# L929 necroptosis: L929 zVAD cell death inhibition; viability rescue, % at 10 µM; 220,000 tested, 0.38% active; L929 zVAD necroptosis rescue, ATP luminescence, 24 h; with zVAD 60 µM;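 active = activation, scaled between plate controls, above about 75%, limit read from the data; inactive = activation under that limit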
# HSF-1 act: increases HSF-1 driven luciferase reporter signal | NIH3T3-HGL HSF-1 luciferase reporter, MG132, 8 h; 100% = twice DMSO control signal | activation, % at 9 µM | 300,000 tested, 1.7% active | AID 504408;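 active = mean replicate activation of at least 50% with a set share of replicates each reaching 50%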
# Numbers stand for hits; – = inactive; · = no result shown. The list is not random: actives were taken first. Their share in the collection is about 1.9%.
SMILES,TNF necrop inh,Hsp70 activator,L929 necroptosis,HSF-1 act
Cc1ccccc1/C=N/Nc1nc2ccccc2[nH]1,–,–,–,228.8
Cn1c(CNC(=O)c2ccccc2F)nnc1SCC(=O)c1ccccc1,·,·,·,–
COc1ccc(OCc2nnc(SC(C)C(=O)Nc3nccs3)n2-c2ccccc2)cc1 (centres undefined),–,–,–,–
Cc1cccc(C)c1OCC(=O)NCc1nnc(SCC(=O)NC2CCCCC2C)n1C (centres undefined),–,–,–,93.6
OCC[C@@H]1C[C@@H](O)[C@H](O)[C@@]2(CCCCO2)O1,·,·,·,–
O=C(O)c1cnn(-c2nc(-c3cccc(F)c3)cs2)c1C(F)(F)F,–,–,–,–
c1ccc(-c2cc(CSc3nc4ccccc4[nH]3)on2)cc1,–,–,–,61
CN1CCN(c2cc(C(F)(F)F)nc3ccc(F)cc23)CC1,–,·,–,–
COc1ccc(NC(=O)CC23CC4CC(CC(Br)(C4)C2)C3)c(OC)c1,·,·,·,–
CN(C)c1ccc(N=C/C=C2/N(C)c3ccccc3C2(C)C)cc1,–,–,–,–
O=C(CCN1CCCCC1=O)NC1CCCc2c1cnn2-c1ccccc1F (centres undefined),·,·,·,–
Cc1cccc(NC(=S)NC(=O)c2ccc(Br)o2)c1C,–,–,–,92
CC1CCN(c2ccc(C(=O)NCc3ccco3)cc2[N+](=O)[O-])CC1,–,–,–,–
CC1(C)CC(=O)c2sc(NC(=O)c3ccccc3)nc2C1,–,–,–,54
COc1ccccc1C1=NNC(=NCc2ccccc2)SC1,–,–,–,–
O=C(Nc1ccc(COc2ccccc2)cc1)Nc1cccc(C(=O)O)c1,·,·,·,–
Cc1ccc(S(=O)(=O)NCC(c2ccccc2)N2CCN(c3ccc(F)cc3)CC2)cc1 (centres undefined),·,·,·,54
CCC(c1nnnn1C(C)(C)C)N(Cc1ccco1)Cc1cc2cccc(C)c2[nH]c1=O (centres undefined),–,–,–,66
Oc1[nH]c2ccc(Br)cc2c1N=NC(=S)N1CCOCC1,–,·,–,240
CCOc1ccc(-c2cn3ccccc3n2)cc1[N+](=O)[O-],–,–,–,55
COc1cc(/C=C2\CCCc3c2nc2ccccc2c3C(=O)O)cc(Br)c1O,·,·,·,–
C=C1CCC[C@]2(C)C[C@H]3OC(=O)C(CNC(C)(CO)CO)[C@H]3CC12 (some centres undefined),·,·,·,74
O=C(CCc1nnc(Cc2ccc(-c3ccccc3)cc2)o1)N1CCCC1,–,–,–,70
CC(C)(C)C(=O)Nc1nc(-c2ccc3c(c2)OCO3)cs1,–,–,–,53.9
O=C(NCc1ccc2c(c1)OCO2)c1nc(S(=O)(=O)Cc2ccccc2F)ncc1Cl,·,·,·,84.0
SMILES,TNF necrop inh,Hsp70 activator,L929 necroptosis,HSF-1 act
COC(=O)c1ccc2c(c1)NC(=O)C1CCCN21 (centres undefined),·,·,·,–
CC(=O)NCCc1nc2cc(NC(=O)COc3cccc(C)c3)ccc2n1C,·,·,·,–
O=C1CC(c2cccc([N+](=O)[O-])c2)c2c(ccc3ccccc23)N1 (centres undefined),–,–,–,53.0
CC1CN(C(=O)CCCN2C(=O)c3ccccc3C2=O)CC(C)O1 (centres undefined),·,·,·,–
CSc1ccccc1NC(=S)Nc1ccc(S(N)(=O)=O)cc1,–,–,–,54
CCN(CC)c1ccc(/C=N/NC(=S)NCc2ccccc2)cc1,–,–,–,–
COc1ccc(NC2CCCN(C(=O)CCC(=O)c3ccc(F)cc3)C2)cc1 (centres undefined),·,·,·,–
O=C(c1ccccc1Sc1ccc([N+](=O)[O-])cc1Cl)N1CCOCC1,–,–,–,–
COc1cccc(NC(=O)NC2(C(F)(F)F)Oc3ccccc3O2)c1,–,–,–,67
CC1CCN(S(=O)(=O)c2cccc(C(=O)NCc3cccs3)c2)CC1,–,–,–,–
O=C(O)CN1C(=O)/C(=C\c2cccc(OCc3ccccc3F)c2)SC1=S,·,·,·,58
Nc1nnc(CSc2ccc(Cl)cc2)s1,–,–,104.4,–
COc1ccc(C(=O)N2CCOC2CNC(=O)C(=O)NCCc2ccc(OC)c(OC)c2)cc1 (centres undefined),·,·,·,–
COc1ccc(-c2onc3ccc(Cl)cc23)cc1OC,–,–,75,·
COc1ccc(CN2CCN(CCC(C)C)C(CCO)C2)cc1Cn1cncn1 (centres undefined),–,–,–,–
C=C1CCC[C@]2(C)C[C@H]3OC(=O)C(CNC(C)CC)[C@H]3CC12 (some centres undefined),·,·,·,–
CC(Oc1ccc(F)cc1Br)c1nc2ccccc2c(=O)[nH]1 (centres undefined),·,·,·,65
Cc1nc(C)n(CCNS(=O)(=O)c2ccc(C)c(C)c2)n1,·,·,·,–
COc1ccc(NC(=O)CN(C)S(=O)(=O)c2ccc(Br)s2)cc1OC,·,·,·,55.1
O=C(NC(=S)NCc1nc2ccccc2[nH]1)c1ccccc1F,–,–,–,–
COc1ccc2nc(NC(=O)CN3CCOCC3)sc2c1,–,–,–,–
O=[N+]([O-])c1ccccc1/C=N\Nc1nccs1,·,·,·,77.9
CCOC(=O)c1sc(-c2ccccc2)cc1NC(=O)Nc1ccc([N+](=O)[O-])cc1,–,–,–,–
COc1ccc(NC(=O)c2ccc(-c3nn(C)c(=O)c4ccccc34)cc2)cc1C(N)=O,–,·,–,–
O=C(CSc1nnc(Cc2ccccc2)o1)N1CCCC1,–,–,–,–
SMILES,TNF necrop inh,Hsp70 activator,L929 necroptosis,HSF-1 act
COc1ccc(Br)cc1C(=O)Nc1ccc(C(=O)O)cc1,–,–,–,·
Cc1ccccc1OCC(=O)NCCNC(=O)c1cccnc1,·,·,·,–
Cc1cc(C)n(-c2nncn2NC(=O)c2ccc(Cl)cc2O)n1,–,–,–,–
CCCCOc1ccc(-c2cn3ccccc3n2)cc1[N+](=O)[O-],–,–,–,63
O=c1[nH]c(SCc2ccc(Cl)cc2)nc2ccsc12,–,–,–,127
S=C(N/N=C/c1ccccc1Cl)Nc1cccc(Cl)c1Cl,–,·,–,–
Cc1cc(NCCN2CCOCC2)n2nc(C)c(-c3ccc(Cl)cc3)c2n1,–,–,–,65
O=C(CCN1C(=O)c2ccc(Br)cc2C1=O)NC1CCCCC1,·,·,·,–
COc1cc(/C=C/c2noc(-c3ccccc3O)n2)ccc1OC(C)=O,–,·,–,54
O=c1cc(-c2ccc(O)c(-c3c(O)cc(O)c4c(=O)cc(-c5ccc(O)cc5)oc34)c2)oc2cc(O)cc(O)c12,–,–,–,–
CCCNC(=O)c1c(CSc2ccc(Cl)cc2)noc1C(=O)NCc1ccccc1,·,·,·,54
O=C1/C(=C/c2ccccc2[N+](=O)[O-])COc2ccccc21,–,–,–,141
CCN(CC)C(=O)COc1ccc(-c2ccccc2)cc1,–,–,–,–
COc1ccc2nc(NC(=O)Cc3ccc(OC)c(S(=O)(=O)N4CCOCC4)c3)sc2c1,–,–,92,–
CN(C)CCNC(=O)/C(=C/c1ccc(-c2cccc(Cl)c2)o1)NC(=O)c1ccccc1,–,–,–,65.9
CCNc1ccc(S(=O)(=O)N(C)C)cc1NCC(=O)Nc1ccccc1Br,–,–,–,115
CCOc1ccc(S(=O)(=O)c2c(C(=O)c3ccccc3)cnc3cc4c(cc23)OCCO4)cc1,–,–,–,68
CSc1ccc(C2NN=C(c3ccccc3)S2)cc1 (centres undefined),·,·,·,–
CCOC(=O)c1c(N)nn(C(=O)C(C)(C)C)c1-c1ccccc1,–,–,–,–
COc1ccc2c(C)nc(Nc3nc(C)cc(=O)[nH]3)nc2c1,–,–,–,·
